# FMDV antiviral: antivirals against foot and mouth disease virus; FMDV antiviral cell assay, firefly luciferase signal; Potency, µM (highest dose often 57.5 µM), without a hit: top-dose activity change, negative = inhibition, most hits filed as inhibitors; 120,000 tested, 0.23% active; AID 1745856; note: nearly all actives have a fitted effect of over 60% in size
# FMDV RLuc: shows antiviral activity in FMDV Renilla assay; FMDV replicon cells, Renilla luciferase signal; Potency, µM (highest dose often 57.5 µM), inactives show at the top dose activity change, negative = inhibition, hits mostly inhibitors; 120,000 tested, 0.32% active; AID 1745857; note: nearly all actives have a fitted effect of over 55% in size
# Active calls of the source: *; ? = inconclusive; [ ] = another dose, or the depositor's remark. Rows were chosen to be rich in hits. Some 0.51% of all compounds tested hit in one or more screens of this group. Calls come from the whole dose curve. % is set by controls: 0 for no effect and ±100 for the full control effect; potency is the fitted concentration of half-maximal effect.
SMILES,FMDV antiviral,FMDV RLuc
O=C(CC1CCCC1)NCCC(=O)N1CCCC1,42.4%,11.3%
O=C(NC1CCCC1)c1ccc2c(c1)N(Cc1ccccc1)C(=O)c1ccccc1S2,25.1µM*,?
Cc1ccc(F)c(NC(=O)CCc2c(C)nc(C)[nH]c2=O)c1,-6.1%,-2.9%
CCC(C(=O)NCc1ccccc1OC)N1C(=O)CCn2nc(C)cc21 (stereo not drawn),-0.9%,-1.0%
CCC(C)N1CCN(C(=O)c2cccc(Cl)c2)CC1 (stereo not drawn),6.2%,14.3%
C[C@@H]1O[C@@H](O[C@H]2C[C@@H](O)[C@]3(CO)[C@H]4[C@H](O)C[C@]5(C)[C@@H](C6=CC(=O)OC6)CC[C@]5(O)[C@@H]4CC[C@]3(O)C2)[C@H](O)[C@H](O)[C@H]1O,-69.2%[11.5 µM],-76.1%
FC(F)Oc1cc(Cl)ccc1C1CC(c2ccc(Br)cc2)n2c(nc3ccccc32)N1 (stereo not drawn),-3.5%,-5.7%
Nc1nccnc1C(=O)NCc1ccccc1,21.8%,9.9%
CCCn1nc(C(=O)Nc2ccc(Br)c(C(F)(F)F)c2)c2ccccc2c1=O,0.0%,14.2%
CCOc1ccc(-c2cc(C(=O)O)c3ccccc3n2)cc1OCC,-10.2%,20µM*
COc1ccc(Cn2c(C(=O)O)c(CNCc3ccccc3F)c3ccc(OC)cc32)cc1,35.5µM*,0.0%
CCc1c(C)sc(NC(=O)C(F)(F)C(F)(F)C(F)(F)C(F)(F)F)c1C#N,22.4µM*,25.1µM*
COc1ccc2nc(-c3ccc4c(c3)OCO4)cc(C(=O)NCCN3CCOCC3)c2c1,48.0%,21.3%
COc1ccc(-c2nc(CNS(=O)(=O)c3ccc(F)cc3)cs2)cc1,-4.8%,-5.0%
CCCCN=C(N)N=C(N)N,-7.7%[11.5 µM],-1.4%
CCc1c(C)sc(NC(=O)C(C)(C)C)c1C#N,8.5%,30.2%
Cc1ccc([N+](=O)[O-])[c]2c1[O][Hg]2,2.82µM*,?
O=C(NC1CC1)c1cc2occc2n1Cc1ccccc1Cl,1.9%,22.9%
COc1cc2c(c(OC)c1)C(c1ccc(F)c(Br)c1)C1=C(CCCC1=O)N2 (stereo not drawn),-12.2%,-0.1%
Cc1csc2nc(-c3cccc(NC(=O)c4ccccc4F)c3)cn12,115.8%,20.1%
CCc1c(C)sc2c1CCN(Cc1ccccc1C#N)C2c1ccccc1 (stereo not drawn),18.4%,16.4%
Cc1nc(/C=C/C(=O)N2CCN(c3cccc(C(F)(F)F)c3)CC2)cs1,?,20µM*
CC(C(=O)NCc1ccccc1)n1nc(-c2ccccc2)c2ccccc21 (stereo not drawn),-0.2%,-1.1%
CCC(=O)Nc1nc(C)c(-c2csc(Nc3ccc(OC)cc3)n2)s1,-0.4%,-23.1%
CCC(Oc1ccc(F)cc1)C(=O)Nc1nc(-c2ccc(F)cc2)ns1 (stereo not drawn),25.1µM*,?
SMILES,FMDV antiviral,FMDV RLuc
O=C(/C=C/N1CCC(Cc2ccccc2)CC1)C(F)(F)F,-16.2%,?
COc1ccc(NS(=O)(=O)c2ccc(-c3cnc(C4CC4)o3)cc2)cc1OC,8.91µM*,-12.9%
Cc1ccc(C)c(N2CCN(C(=O)C3CCN(c4nnc(-n5c(C)ccc5C)s4)CC3)CC2)c1,?,11.2µM*
O=C(Nc1cccc(S(=O)(=O)N2CCOCC2)c1)c1ccc(OCc2cn3ccccc3n2)cc1,31.6µM*,?
CCS(=O)(=O)c1ccccc1C(=O)N1CCN(c2nc3ccccc3s2)CC1,11.2µM*,-3.6%
Cc1oc2cc(OCCN3CCN(CCO)CC3)ccc2c(=O)c1-c1ccc(Br)cc1,-6.2%,-16.6%
CC(C)c1ccc(NC(=O)c2ccc3c(c2)CCN3S(=O)(=O)c2ccccc2)cc1,-16.4%,17.0%
Cc1ccc(-c2cc(C(=O)O)c3cc(Cl)ccc3n2)o1,32.0%,-6.6%
N#Cc1ccc(CN2CCN(C(=O)C3CC=CCC3)CC2)cc1 (stereo not drawn),6.1%,0.2%
COc1cc(-c2noc(-c3ccc(Br)cc3)n2)cc(OC)c1OC,7.2%,-0.7%
CSc1ccc(/C=N/Nc2ccc(Cl)cc2)cc1,14.7%,8.9%
CN(C(=O)CSc1nc2ccc(NC(=O)COc3ccc(Cl)cc3)cc2s1)c1ccccc1,-18.7%,-13.4%
COc1cc(C(=O)Nc2ccccc2-c2nc(-c3ccc(C)cc3)no2)cc(OC)c1OC,-15.2%,35.5µM*
N#Cc1ccc(Oc2ccc(Cl)c(Oc3ccc(C#N)c(C#N)c3)c2)cc1C#N,?,2.51µM*
COc1ccccc1/C=C/C=C1\Oc2cc(OS(C)(=O)=O)ccc2C1=O,?,0.0%
CC1OC(OC2CCC3(C=O)[C@H]4CCC5(C)C(C6=CC(=O)OC6)CCC5(O)[C@@H]4CCC3(O)C2)C(O)C(O)C1O (stereo partly drawn),-78.5%,-74.6%
NC(=O)CCS(=O)(=O)CCN1CCCC1c1cccc(F)c1 (stereo not drawn),3.5%,-4.2%
CCCCN(Cc1ccccc1)c1ccc(NS(=O)(=O)c2cccs2)cc1C(=O)O,10.3%,31.4%
C(#CCN1CCN(CC#CCOCCOCc2ccccc2)CC1)COCCOCc1ccccc1,4.47µM*,5.01µM*
CCCCCCCCCCCCCCCC[N+](C)(C)C,-27.4%,-16.3%
CC(C)NC(=O)NC(=O)COC(=O)c1ccc2ccccc2n1,2.8%,-14.2%
CCOC(=O)COc1ccc(/C=N/NC(=O)C(O)(c2ccccc2)c2ccccc2)cc1,8.0%,16.3%
O=C(CN1CCN(c2ccc(C(F)(F)F)cn2)CC1)NC1CCCCC1,28.2µM*,?
Cc1ccc(NC(=O)CCc2ncc(-c3ccccc3)o2)cc1,10.3%,-4.2%
N#Cc1ccccc1OC(=O)/C=C/c1ccco1,10.7%,7.4%
SMILES,FMDV antiviral,FMDV RLuc
CCOCCCNC(=O)CSCc1nc(-c2ccc(C)cc2)oc1C,9.2%,8.6%
CCN1CCN(c2cc(-c3ccc(F)cc3)c3c(n2)CCCCCC3)CC1,?,11.2µM*
COc1ccc(C(=O)Nc2nc(-c3nnn(-c4ccccc4Br)c3C)ns2)cc1,14.1µM*,14.1µM*
CCOC(=O)c1cnc2ccc(Cl)cc2c1Nc1ccccc1OCC,-0.9%,0.0%
Cc1nc(N2CCC(C(=O)Nc3cccc(Br)c3)CC2)c2c(C)c(C)oc2n1,17.8µM*,?
CC(C)NC(=O)Cn1ccc2c(Cl)cccc21,0.0%,16.5%
CCc1cccc(OCC(O)Cn2cnc3c2c(=O)n(C)c(=O)n3C)c1 (stereo not drawn),-28.3%,-28.4%
O=C(Nc1ccccc1C(=O)NC1CC1)c1cnc2ccccc2n1,160.8%,1.1%
O=C(Nc1ccc(S(=O)(=O)N2CCCCC2c2cccnc2)cc1)c1ccc(Br)cc1 (stereo not drawn),25.1µM*,?
O=C(Nc1cc(C(F)(F)F)ccc1Cl)C1=C(c2ccccc2)S(=O)(=O)CCO1,3.9%,-30.8%
O=C(C1CCC(CNS(=O)(=O)c2ccc(Br)s2)CC1)N1CCN(c2ccccc2Cl)CC1 (stereo not drawn),-5.9%,-1.3%
CC(=O)c1c(C)[nH]c(C(=O)C(C)Sc2ccccc2Br)c1C (stereo not drawn),25.1µM*,0.0%
COc1ccc(-c2c(C)oc3cc(OCC(=O)OC(C)(C)C)ccc3c2=O)cc1OC,28.2µM*,?
NC(=O)c1ccc(C(=O)NN=C(c2ccccc2)c2ccccc2)s1,-12.3%,18.1%
CCC(Oc1ccc(F)cc1)C(=O)Nc1cc(-c2ccc(C)cc2)no1 (stereo not drawn),-2.0%,-3.9%
Cc1ccc(NC(=O)c2sc3ccccc3c2C)cc1,99.9%,26.7%
COc1cccc(C2CC(=O)Nc3nc(N)sc32)c1OCc1ccc(F)cc1 (stereo not drawn),-10.7%,-7.8%
COc1ccc2sc(N(Cc3cccnc3)C(=O)c3cccs3)nc2c1,?,3.16µM*
O=C(c1ccc(Cl)cc1)N1CCN(c2nc3ccccc3s2)CC1,13.4%,0.5%
CCOc1ccc(-c2cc(C(=O)O)c3ccccc3n2)cc1,56.3%,?
CCC(CC)NC(=O)COC(=O)c1cc(-c2ccc(C)o2)nc2ccccc12,49.5%,-5.7%
COc1cc(C)ccc1Oc1ccc(NC(=O)c2ccc3c(c2)NC(=O)CS3)cn1,?,25.1µM*

# Source: PubChem BioAssay
